Potency data for eight molecules are collected here from PubChem BioAssay (Tox21).

The nature of experiment [1]: Nuclear factor erythroid 2-related factor 2/antioxidant responsive element (Nrf2/ARE) small molecule agonists: qHTS cell viability counter screen in human keratinocytes (AID 1919968; active = well fitted curve in the direction sought with a large enough effect in the repeat runs; an effect the other way counts as inactive or inconclusive; note: nearly all actives have a fitted effect of over 55% in size; note: potency is the fitted concentration of half-maximal effect). An outline of the steps:
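Viability counter-screen: KeratinoSens reporter cells, DMSO-delivered compounds, 23 h at 37 C, CellTiter-Fluor fluorescence.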
On the technique in general: Quantitative high-throughput screening tests each substance at several concentrations.

For experiment [2], the target named is Gonadotropin-releasing hormone receptor (Homo sapiens) (UniProt P30968). The experiment can be described thus: Human gonadotropin-releasing hormone receptor (GnRHR) small molecule agonists, calcium flux assay in GnRHR-HEK293 cells (AID 1920063). Note: nearly all actives have a fitted effect of over 35% in size. An outline of the steps:
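Tox21-format agonist screen using human GnRHR-expressing HEK293 cells and a fluorescent calcium dye; kinetic 3-min fluorescence reading after compound addition, 15-point concentration series run in triplicate.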

Experiment [3] has as its target KiSS-1 receptor (Homo sapiens) (UniProt Q969F8). Put plainly: Human kisspeptin (KISS1R) small molecule agonists, calcium flux assay in KISS1R-HEK293 cells (AID 1920064; active = well fitted curve in the direction sought with a large enough effect in the repeat runs; an effect the other way counts as inactive or inconclusive). An outline of the steps: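 Intracellular calcium mobilization in KISS1R-HEK293 cells was recorded by fluorescence (Ex/Em 480/540) for 3 min following compound addition to cells pre-loaded 1 h with calcium dye.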
On the technique in general: Calcium assays in cells follow changes in intracellular calcium, usually with a dye or a luminescent sensor.

Experiment [4] can be described thus: G protein-coupled receptor (GPCR) small molecule agonists, calcium flux assay: HEK293 wild type cell line counter screen (AID 1920065). An outline of the steps:
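In this agonist-mode screen, ATP is the positive control and DMSO the vehicle. Cells grow 18 h before a 1 h dye incubation at 37 C; signal is taken at Ex/Em 480/540 over 3 min.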

Experiment [5] can be described thus: p53 small molecule agonists, cell-based qHTS assay with human liver microsomes: qHTS cell viability counter screen (AID 1963579). Note: nearly all actives have a fitted effect of over 45% in size. An outline of the steps:
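Cytotoxicity counter screen: p53RE-bla, 4,000 cells/well; 5 h settle, 37 C/5% CO2; cpd + HLM 0.5 mg/mL + NADPH 0.5 mg/mL (final); 16 h, 37 C; CellTiter-Glo, 30 min RT, luminescence.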

A short description of experiment [6]: p53 small molecule agonists, cell-based qHTS assay with rat liver microsomes: qHTS cell viability counter screen (AID 1963580). Note: nearly all actives have a fitted effect of over 45% in size. An outline of the steps: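 Viability is assessed in parallel with the p53 reporter read: HCT-116 p53RE-bla cells receive compounds plus rat microsomes and NADPH (0.5 mg/mL final apiece), incubate 16 h at 37 C, and then CellTiter-Glo luminescence is recorded.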

The nature of experiment [7]: p53 small molecule agonists, cell-based qHTS assay: qHTS cell viability counter screen (AID 1963581). Note: nearly all actives have a fitted effect of over 45% in size. An outline of the steps: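 Compounds are pinned onto HCT-116 p53RE-bla cells and left 16 h at 37 C. Following the reporter FRET read, ATP is quantified by CellTiter-Glo luminescence after 30 min at room temperature.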
The target of experiment [8] is 5-hydroxytryptamine receptor 2A (Homo sapiens) (UniProt P28223). Put plainly: 5-hydroxytryptamine receptor 2A (HTR2A) small molecule antagonists, cell-based qHTS assay (AID 1963586). Note: nearly all actives have a fitted effect of over 45% in size. An outline of the steps: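 Antagonist-mode intracellular calcium assay: DOI (4 nM) added after 5 min compound pre-incubation at room temperature to dye-loaded HTR2A-CHO cells. Fluorescence followed for 3 min, sampled every second.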

Experiment [9] shares this target. The experiment can be described thus: 5-hydroxytryptamine receptor 2A (HTR2A) small molecule agonists, cell-based qHTS assay (AID 1963587). Note: nearly all actives have a fitted effect of over 30% in size. An outline of the steps: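 CHO cells stably expressing human HTR2A, plated 18 h, loaded with calcium dye 1 h at 37 C. Agonist mode: compounds added and intracellular calcium fluorescence recorded kinetically for 2 min at 1 sec intervals.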

Experiment [10] has as its target Muscarinic acetylcholine receptor M1 (Homo sapiens) (UniProt P11229). Put plainly: Cholinergic receptor muscarinic 1 (CHRM1) small molecule antagonists, cell-based qHTS assay (AID 1963588). Note: nearly all actives have a fitted effect of over 40% in size. An outline of the steps:
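CHRM1-CHO calcium-flux assay, antagonist mode. Cells were seeded 18 h, dye-loaded 1 h at 37 C and given compound for 5 min at RT, then acetylcholine was added at 50nM. FDSS fluorescence was read 3 min; 15 concentrations, three runs.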

Experiment [11] shares this target. Put plainly: Cholinergic receptor muscarinic 1 (CHRM1) small molecule agonists, cell-based qHTS assay (AID 1963589). Note: nearly all actives have a fitted effect of over 35% in size. An outline of the steps:
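Stable CHRM1-CHO cells (human receptor) were incubated 18 h, dye-loaded for 1 h at 37 C and exposed to test compounds for agonist activity, with calcium-dependent fluorescence followed kinetically.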

A short description of experiment [12]: cAMP Responsive Elements (CRE) small molecule agonists, cell-based qHTS assay (AID 1963590). An outline of the steps: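 FRET-based beta-lactamase readout (LiveBLAzer B/G, 2 h RT) quantified CRE activation in HEK 293T CRE-bla cells after 3 h treatment with DMSO-dissolved compounds.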
The nature of experiment [13]: cAMP Responsive Elements (CRE) small molecule antagonists, cell-based qHTS assay (AID 1963591; active = well fitted inhibition curve with a large enough effect in the signal ratio in the repeat runs, not every such curve was filed as active; the % refers to the signal ratio). An outline of the steps:
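qHTS in CRE-bla HEK 293T cells: compound in DMSO, then 0.25 uM NKH477 (final), 3 h at 37 °C/5% CO2; beta-lactamase FRET read-out after 2 h substrate incubation.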

The target of experiment [14] is Beta-2 adrenergic receptor (Homo sapiens) (UniProt P07550). Put plainly: Adrenergic beta2 receptor (ADRB2) small molecule agonists, cell-based qHTS assay (AID 1963593).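 Note: CHO cells stably overexpressing human ADRB2.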 An outline of the steps:
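CHO cells stably over-expressing ADRB2 were plated overnight at 37C, then dosed with compounds plus a stimulation mix containing 100uM IBMX and 25uM Ro-20-1724 for 0.5hr at room temperature. cAMP was measured by HTRF competition, 1hr.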

Experiment [15] addresses D(2) dopamine receptor (Homo sapiens) (UniProt P14416). The experiment can be described thus: Dopamine D2 receptor (DRD2) small molecule agonists, cell-based qHTS assay (AID 1963594). Note: nearly all actives have a fitted effect of over 35% in size. An outline of the steps: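 HEK293 cells stably expressing human DRD2, pre-treated with PDE inhibitor Ro20-1724 (0.1 mM final) and compound 10 min at room temperature, then stimulated with NKH477 (200nM […]) for 30 min. cAMP read by HTRF (665/620 nm).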

Experiment [16] has the same target. The experiment can be described thus: Dopamine D2 receptor (DRD2) small molecule antagonists, cell-based qHTS assay (AID 1963595; active = well fitted inhibition curve with a large enough effect in the signal ratio in the repeat runs, with a control signal flat; the % refers to the signal ratio). An outline of the steps:
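HTRF cAMP read-out at 665 and 620 nm emission (340 nm excitation). Antagonist mode: compounds were tested against 12 nM quinpirole in DRD2-HEK293 cells, with 200 nM NKH477 raising cAMP and 0.1 mM Ro20-1724 blocking its breakdown.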

A short description of experiment [17]: p53 small molecule agonists, cell-based qHTS assay with human liver microsomes (AID 1963577). An outline of the steps: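 Fluorescence of the beta-lactamase reporter in p53RE-bla cells, detected with LiveBLAzer substrate (2 h, room temperature, dark), served as the read-out after 16 h compound exposure at 37 C with human liver microsomes and NADPH, each 0.5 mg/mL final.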

A short description of experiment [18]: p53 small molecule agonists, cell-based qHTS assay (AID 1963582; active = well fitted activation curve with a large enough effect in the signal ratio in the repeat runs, not every such curve was filed as active; the % refers to the signal ratio). An outline of the steps: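 Agonist activity was scored from beta-lactamase FRET fluorescence in p53RE-bla cells treated 16 h at 37 C with compounds in DMSO, substrate incubation being 2 h at room temperature.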
Experiment [19] concerns the target Beta-2 adrenergic receptor (Homo sapiens) (UniProt P07550). Put plainly: Adrenergic beta2 receptor (ADRB2) small molecule antagonists, cell-based qHTS assay (AID 1963592). Note: series mostly up to about 92 µM; nearly all actives have a fitted effect of over 50% in size. An outline of the steps: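 Cells (CHO, stable ADRB2 overexpression) incubated 18-20hr at 37C; compounds added from DMSO; agonist mix (1nM isoproterenol, 100uM IBMX, 25uM Ro-20-1724) added; 0.5hr RT; d2-cAMP and anti-cAMP-cryptate added; 1hr RT; 665/615 nm read.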

Experiment [20] in a line: p53 small molecule agonists, cell-based qHTS assay with rat liver microsomes (AID 1963578). An outline of the steps:
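Cells carrying a p53 response element–beta-lactamase reporter were plated and rested 5 h, then dosed with compound in DMSO plus rat liver microsomes and NADPH, each at 0.5 mg/mL final. After 16 h at 37 C, LiveBLAzer substrate was added for 2 h.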

Where “and” joins values, the source holds several entries; their conditions need not be identical. Equal values may be shown once. Records with an inconclusive call do not appear. The source holds several records for some structures; these can differ, active in one and inactive in another. Calls of active or inactive are those of the source. Unless noted, calls come from the whole dose curve.

Chain of Beta-2 adrenergic receptor (Homo sapiens) (P07550 whole entry, looked up): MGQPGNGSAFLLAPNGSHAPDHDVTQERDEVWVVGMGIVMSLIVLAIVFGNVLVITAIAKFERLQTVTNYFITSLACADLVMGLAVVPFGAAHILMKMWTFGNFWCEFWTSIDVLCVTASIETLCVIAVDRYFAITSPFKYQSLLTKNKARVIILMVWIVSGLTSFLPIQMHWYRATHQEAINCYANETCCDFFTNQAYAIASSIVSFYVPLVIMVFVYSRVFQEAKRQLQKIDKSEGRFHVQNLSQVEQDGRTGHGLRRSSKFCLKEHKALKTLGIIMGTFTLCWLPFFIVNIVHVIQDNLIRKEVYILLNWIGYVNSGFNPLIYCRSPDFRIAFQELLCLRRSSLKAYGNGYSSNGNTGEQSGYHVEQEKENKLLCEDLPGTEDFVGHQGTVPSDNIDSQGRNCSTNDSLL
Chain of Gonadotropin-releasing hormone receptor (Homo sapiens) (P30968 whole entry, looked up): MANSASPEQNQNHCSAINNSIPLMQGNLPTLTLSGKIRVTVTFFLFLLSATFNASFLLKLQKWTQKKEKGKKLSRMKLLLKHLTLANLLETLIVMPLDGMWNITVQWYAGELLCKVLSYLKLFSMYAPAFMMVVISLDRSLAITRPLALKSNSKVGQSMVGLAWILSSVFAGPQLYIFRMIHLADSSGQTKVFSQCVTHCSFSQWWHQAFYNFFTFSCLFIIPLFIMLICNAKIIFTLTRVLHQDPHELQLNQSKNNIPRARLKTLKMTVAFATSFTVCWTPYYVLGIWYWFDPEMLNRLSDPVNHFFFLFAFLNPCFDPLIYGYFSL
Chain of KiSS-1 receptor (Homo sapiens) (Q969F8 whole entry, looked up): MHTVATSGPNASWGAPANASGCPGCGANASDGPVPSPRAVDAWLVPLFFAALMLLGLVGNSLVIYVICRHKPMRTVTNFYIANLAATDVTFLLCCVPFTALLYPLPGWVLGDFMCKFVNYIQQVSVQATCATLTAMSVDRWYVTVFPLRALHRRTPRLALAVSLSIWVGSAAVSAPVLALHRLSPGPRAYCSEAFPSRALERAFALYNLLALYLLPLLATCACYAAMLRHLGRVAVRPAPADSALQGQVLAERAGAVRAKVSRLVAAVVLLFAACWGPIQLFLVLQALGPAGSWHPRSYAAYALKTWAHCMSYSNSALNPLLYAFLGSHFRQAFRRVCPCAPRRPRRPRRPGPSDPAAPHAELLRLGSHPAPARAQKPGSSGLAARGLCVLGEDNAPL
Chain of 5-hydroxytryptamine receptor 2A (Homo sapiens) (P28223 whole entry, looked up): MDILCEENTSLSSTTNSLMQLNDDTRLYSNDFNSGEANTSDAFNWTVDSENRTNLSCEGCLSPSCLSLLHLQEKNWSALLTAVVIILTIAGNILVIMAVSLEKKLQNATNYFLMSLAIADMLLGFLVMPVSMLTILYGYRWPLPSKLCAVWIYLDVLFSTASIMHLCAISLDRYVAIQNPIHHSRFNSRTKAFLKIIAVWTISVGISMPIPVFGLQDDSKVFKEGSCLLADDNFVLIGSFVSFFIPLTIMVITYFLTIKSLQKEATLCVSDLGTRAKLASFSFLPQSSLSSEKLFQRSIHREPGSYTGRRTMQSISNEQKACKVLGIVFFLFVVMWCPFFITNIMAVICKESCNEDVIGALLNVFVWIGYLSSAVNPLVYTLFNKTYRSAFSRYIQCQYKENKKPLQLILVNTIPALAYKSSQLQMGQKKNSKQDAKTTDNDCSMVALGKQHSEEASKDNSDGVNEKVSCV
Chain of D(2) dopamine receptor (Homo sapiens) (P14416 whole entry, looked up): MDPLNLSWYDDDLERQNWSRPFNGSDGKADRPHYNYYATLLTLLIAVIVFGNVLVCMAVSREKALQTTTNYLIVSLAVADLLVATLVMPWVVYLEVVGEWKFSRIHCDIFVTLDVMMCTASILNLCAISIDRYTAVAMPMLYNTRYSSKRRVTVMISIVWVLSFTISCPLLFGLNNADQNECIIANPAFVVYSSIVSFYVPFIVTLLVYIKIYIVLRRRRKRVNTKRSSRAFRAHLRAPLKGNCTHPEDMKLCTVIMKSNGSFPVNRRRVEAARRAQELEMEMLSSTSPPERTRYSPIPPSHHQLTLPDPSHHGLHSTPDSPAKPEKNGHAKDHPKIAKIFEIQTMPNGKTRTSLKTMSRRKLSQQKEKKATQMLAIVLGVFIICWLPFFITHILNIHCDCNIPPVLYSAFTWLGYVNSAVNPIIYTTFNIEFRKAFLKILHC
Chain of Muscarinic acetylcholine receptor M1 (Homo sapiens) (P11229 whole entry, looked up): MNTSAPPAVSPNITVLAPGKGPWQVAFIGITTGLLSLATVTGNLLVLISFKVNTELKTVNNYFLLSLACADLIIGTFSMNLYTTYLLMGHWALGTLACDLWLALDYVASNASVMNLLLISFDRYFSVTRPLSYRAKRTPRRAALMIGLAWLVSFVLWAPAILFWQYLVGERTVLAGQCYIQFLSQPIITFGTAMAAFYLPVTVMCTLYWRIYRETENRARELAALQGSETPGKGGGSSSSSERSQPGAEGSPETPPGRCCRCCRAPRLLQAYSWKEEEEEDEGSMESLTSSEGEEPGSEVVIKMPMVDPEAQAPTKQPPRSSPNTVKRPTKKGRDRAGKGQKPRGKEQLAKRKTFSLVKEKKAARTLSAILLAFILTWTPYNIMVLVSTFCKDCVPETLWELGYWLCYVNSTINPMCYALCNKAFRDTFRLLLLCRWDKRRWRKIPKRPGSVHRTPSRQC

Take `O=P(O)(O)O`: the Potency result in [1], in [2], in experiment [3], in [4], in experiment [5] and in experiment [6] was “inactive” each time. Also, the Potency entry in experiment [7], in [8], in [9], in [10], in [11] and in [12] was “inactive” each time. The Potency result in experiment [13], in experiment [14], in [15] and in experiment [16] was “inactive” throughout.
Turning to `CC(C=O)c1ccccc1` (stereo not given), the Potency entry in [1], in experiment [2], in experiment [3], in [4], in experiment [17] and in experiment [5] was “inactive” in each case. Besides, the Potency result in experiment [6], in experiment [7], in [18], in experiment [8], in experiment [9] and in experiment [10] was “inactive” in each case. Further, the Potency entry in experiment [12], in [13], in [19], in experiment [14], in experiment [15] and in experiment [16] was “inactive” each time.
Take `CN1CCOCC1`: the Potency entry in experiment [1], in experiment [2], in experiment [3], in experiment [4], in experiment [17] and in [5] was “inactive” each time. The Potency entry in [6], in [7], in experiment [18], in experiment [8], in experiment [9] and in experiment [10] was “inactive” throughout. The Potency result in experiment [11], in experiment [12], in experiment [13], in experiment [19], in experiment [14] and in experiment [15] was “inactive” throughout. In addition, the Potency result in [16] is “inactive”.
For `Cc1oc(C)c(C(=O)Nc2ccccc2)c1C`, the Potency result in [1], in [2], in experiment [3], in [4], in experiment [17] and in [20] was “inactive” in each case. The Potency entry in experiment [5], in experiment [6], in experiment [7], in experiment [8], in experiment [9] and in [10] was “inactive” throughout. Further, the Potency result in [11], in [12], in [13], in experiment [19], in experiment [14] and in [16] was “inactive” throughout.
For `Nc1c(S(=O)(=O)O)cc(Br)c2c1C(=O)c1ccccc1C2=O`, in [1], the Potency entry is “inactive and 30.6 µM (active)”. In addition, the Potency result in experiment [2], in experiment [3], in experiment [4], in experiment [5], in [6] and in experiment [7] was “inactive” throughout. In addition, the Potency result in experiment [8], in experiment [9], in [10], in experiment [11], in experiment [12] and in experiment [13] was “inactive” each time. For the same molecule, the Potency entry in [19], in [15] and in experiment [16] was “inactive” each time.
As to `CC(C)=CCC[C@H](C)CC=O`, the Potency result in [1], in experiment [2], in [3], in experiment [4], in [17] and in experiment [20] was “inactive” in each case. The Potency entry in experiment [5], in experiment [6], in experiment [18], in experiment [12], in experiment [13] and in [19] was “inactive” throughout. Besides, the Potency result in experiment [14], in [15] and in [16] was “inactive” throughout.
`COC(=O)c1c(Cl)c(Cl)c(C(=O)OC)c(Cl)c1Cl`: the Potency entry in experiment [1], in experiment [2], in [3], in [4], in experiment [17] and in experiment [20] was “inactive” in each case. The Potency result in experiment [5], in [6], in [18], in experiment [8], in experiment [9] and in [10] was “inactive” throughout. For the same molecule, the Potency result in experiment [11], in experiment [12], in experiment [13], in experiment [19], in experiment [15] and in experiment [16] was “inactive” throughout.
For the molecule `c1ccc2ncccc2c1`, the Potency entry in experiment [1], in experiment [2], in experiment [3], in experiment [4], in experiment [20] and in experiment [5] was “inactive” in each case. Also, the Potency result in experiment [6], in experiment [18], in [8], in [9], in experiment [12] and in experiment [13] was “inactive” in each case. The Potency result in [19], in [15] and in [16] was “inactive” throughout.
